Screening data deposited in PubChem by National Center for Advancing Translational Sciences (NCATS).
Most compounds without a hit are left out; they make up all but 3.6% or so of the library.
CRE Fsk mod = Cell signaling CRE-BLA (Fsk stim) | Potency, µM (highest dose often 38.2 µM), inactives show at the top dose activity change, negative = inhibition, actives largely listed as activators | hit rate 2.5% among 71,000 | CHO CRE-bla reporter (cAMP response element driving beta-lactamase), forskolin EC10, beta-lactamase ratio; active = well fitted activation curve with a large enough effect in the signal ratio, with a control signal flat, not every such curve was filed as active; inconclusive = small, poorly fitted or top-dose-only effect, or effect the other way, or a change in a side signal; the % refers to the signal ratio; also: % of control where 0% means no effect
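Reporter-gene assay: CHO cells with beta-lactamase behind cAMP responsive elements, co-treated with compound and EC10 NKH 477 for 3 hours at 37 degrees Celsius. Activity came from the 460/530 nm CCF4 emission ratio.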
IkB sig inh = IkB Signaling; AID 445, 2006; ABC-DLBCL IkBa-CBG/CBR dual luciferase ratio, 4 h; response scale: scaled: untreated 0%, proteasome inhibitor 100%; hit rate 0.04% among 110,000; Potency, µM (titrated, usually from 57.1 µM), without a hit: at the highest dose IkBa stabilization activation; active = well fitted curve in the direction sought with a large enough effect in the signal ratio, not every such curve was filed as active; inconclusive = small, poorly fitted or top-dose-only effect, or a change in a side signal; the % refers to the signal ratio;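 also: the direction sought is a rising ratio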
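Curves were fitted separately to fusion (green), unfused (red) and ratio luminescence, then classed by r2, magnitude and activity. Cells: OCI-Ly3, 4 h compound plus doxycycline at 37C; 10 uM MG-132 defined full response.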
HEK293 cAMP ctrl = qHTS Assay for Agonists of the Thyroid Stimulating Hormone Receptor: Activators of Intracellular cAMP Concentrations in Parental HEK 293; parental HEK293 CNG cAMP sensor, membrane potential fluorescence; Potency, µM (series often up to 57.1 µM), inactives show at the highest dose activation, actives largely listed as activators; hit rate 2.5% among 73,000; AID 938, 2007; also: % of control where 0% means no effect; nearly all actives have a fitted effect of over 55% in size
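Parental HEK 293 cells stably expressing a modified CNG channel (no TSHR) report cAMP rise as membrane depolarization. Membrane potential dye with 100 uM RO 20-1724 was loaded for 60 min at room temperature, then compound added for 30 min; fluorescence read at 590 nm.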
ERK AVP inh = qHTS Assay for Inhibitors of the ERK Signaling Pathway using a Homogeneous Screening Assay. hit rate 0.99% among 72,000. Potency, µM (titrated, usually from 57.5 µM), inactives show at the highest dose activity, negative = inhibition, usual class: inhibitors. HEK293-V1b, vasopressin-stimulated pERK AlphaScreen. AID 995, 2007; also: % is scaled to controls: 0 for no effect and ±100 for the full control effect; nearly all actives have a fitted effect of over 55% in size
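V1b-HEK293 cells; cpd 30 min 37C; 25 nM vasopressin 5 min; lyse 10 min; AlphaScreen beads 5 hr RT. Normalized to DMSO basal and 25 nM vasopressin; AC50 by Hill fit.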
TSHR agonist = qHTS Assay for Agonists of the Thyroid Stimulating Hormone Receptor. AID 926, 2007. hit rate 0.48% among 73,000. Potency, µM (series often up to 57.1 µM), for inactives: at the top dose activation, most hits filed as activators. HEK293-CNG-TSHR cells (CNG channel as cAMP sensor), membrane potential dye, cAMP. Thyrotropin receptor (Homo sapiens), P16473; active = well fitted activation curve with a large enough effect in the main read-out, with a control signal flat, not every such curve was filed as active; inconclusive = small, poorly fitted or top-dose-only effect, or a change in a side signal; inactive = no such curve, though single readings can be large or run the other way; % of control where 0% means no effect;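 also: the control signal comes from parental cells without the receptor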
Target sequence (P16473 whole entry, looked up): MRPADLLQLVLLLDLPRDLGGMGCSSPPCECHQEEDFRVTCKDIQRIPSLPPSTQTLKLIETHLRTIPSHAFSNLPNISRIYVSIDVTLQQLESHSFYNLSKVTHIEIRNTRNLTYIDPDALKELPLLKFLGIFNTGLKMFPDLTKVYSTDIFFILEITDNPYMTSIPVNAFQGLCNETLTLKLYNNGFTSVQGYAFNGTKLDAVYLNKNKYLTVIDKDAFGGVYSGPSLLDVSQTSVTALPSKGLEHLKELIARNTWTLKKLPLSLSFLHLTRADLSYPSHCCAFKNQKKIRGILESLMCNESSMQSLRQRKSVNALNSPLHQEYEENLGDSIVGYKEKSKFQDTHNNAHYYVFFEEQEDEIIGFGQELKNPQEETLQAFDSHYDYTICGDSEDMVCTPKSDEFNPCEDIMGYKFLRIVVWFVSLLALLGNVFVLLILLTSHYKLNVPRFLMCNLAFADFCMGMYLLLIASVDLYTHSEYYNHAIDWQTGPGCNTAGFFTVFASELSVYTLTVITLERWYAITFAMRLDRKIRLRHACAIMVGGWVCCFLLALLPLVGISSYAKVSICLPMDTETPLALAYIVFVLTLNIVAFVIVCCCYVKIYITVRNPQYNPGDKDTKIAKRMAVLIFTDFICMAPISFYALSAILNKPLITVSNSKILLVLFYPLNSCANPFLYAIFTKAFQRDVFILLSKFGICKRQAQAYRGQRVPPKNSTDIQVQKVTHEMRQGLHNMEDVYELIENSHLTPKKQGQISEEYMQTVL
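cAMP rise detected as CNG-channel membrane depolarization by fluorescent dye (emission 590 nm), 30 min after compound, following 60 min dye loading containing 100 uM RO 20-1724 at room temperature. Cells: TSHR/CNG HEK 293, with parental CNG HEK 293 as control.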
Numbers without * were called inactive; ? = inconclusive; . = no result shown; [ ] = remark or other dose. Unless noted, calls follow the shape of the dose curve; as a rule, active = well fitted curve in the direction sought with a large enough effect; inconclusive = small, poorly fitted or top-dose-only effect, or another doubt; inactive = no such curve, though single readings can be large; an effect the other way counts as inactive or inconclusive. Potency is read from the fitted curve at half-maximal effect.

SMILES	CRE Fsk mod	IkB sig inh	HEK293 cAMP ctrl	ERK AVP inh	TSHR agonist
CC(=O)Nc1ccc(C(=O)CSc2nnc(Cn3nnc4ccccc43)n2C)cc1	0%	2%	-4%	3%	-5%
CCN(CC)CCCNC(=O)c1cn(C)c2ccc(S(=O)(=O)N(C)C)cc2c1=O	-6%	-1%	4%	-22%	-1%
CC(=O)c1cccc(N2C(=NC(=O)C(C)C)SC3CS(=O)(=O)CC32)c1 (stereo unspecified)	12%	-1%	7%	-3%	-1%
Cc1cc(C)n(-c2ccc(F)cc2)c(=O)c1C(=O)O	?	-1%	9%	-7%	-6%
CCC1CCCCN1C(=O)Cn1c(C(=O)OC)cc2ccsc21 (stereo unspecified)	3%	0%	25µM*	-9%	?
Cc1c(CCC(=O)O)c(=O)oc2cc3occ(-c4ccc(F)cc4)c3cc12	10µM*	2%	-8%	-15%	-2%
CCCn1c(=O)c2ccccc2n2c(SCCOc3ccc(C)cc3)nnc12	?	-4%	20µM*	7%	?
N=c1c(C(=O)NCc2ccco2)cc2c(=O)n3ccccc3nc2n1Cc1ccc(Cl)cc1	2.5µM*	1%	-78%	6%	?
CC(=O)OCCN(Cc1ccccc1)Cc1ccc2c(c1)OCO2	17%	2%	29%	-28%	25µM*
O=C(Nc1ccccc1-c1nc2ccccc2s1)c1ccco1	?	-6%	29%	69%	.
CCCn1cnc2c(SCc3ccc(Cl)cc3)nc(N)nc21	3.2µM*	-1%[11.4 µM]	-7%[11.4 µM]	-18%[11.5 µM]	8%[11.4 µM]
O=C(CSc1nnc(-c2ccccn2)n1Cc1ccco1)c1ccc(Cl)cc1	0%	-2%	25µM*	6%	?
COC(=O)CCC(=O)Nc1sc2c(c1C#N)CCCC2	?	15%	21%	?	-1%
CN(Cc1ccccc1)C(=O)CSc1nc2ccccc2c(=O)n1Cc1ccco1	?	?	25µM*	-10%	?
COc1cccc(Nc2ncc3ncc(=O)n(Cc4cccs4)c3n2)c1	?	?	16µM*	-23%	?
O=C(C1CCCN(S(=O)(=O)c2cccs2)C1)N1CCC(N2CCCCC2)CC1 (stereo unspecified)	-2%	-1%	7%	52%	3%
CSCCC(NC(=O)OC(C)(C)C)C(=O)NC(CC(C)C)C(N)=O (stereo unspecified)	-2%	1%	-3%	5%	-6%
CC1CN(C(=O)c2cccs2)CCN1C(=O)c1cccs1 (stereo unspecified)	21%	0%	32µM*	3%	?
CNc1ncnc2ccc(-c3ccccc3C#N)cc12	?	2%[11.4 µM]	-8%	?	6%
COc1ccccc1C(=O)N1CCN(c2ccccn2)CC1	.	.	5%	.	-1%
O=C(COc1ccccc1)N(Cc1ccco1)c1ccc(O)cc1	-15%	-1%	22%	-26%	20µM*
COc1cccc(Cn2c(=O)c(-c3cccs3)nc3cnc(OCc4ccccc4)nc32)c1	1.3µM*	4%[11.4 µM]	?	12%	?
COC(=O)c1cc2sc(Cl)cc2n1Cc1nc(-c2ccc(OC)cc2)oc1C	.	-2%	.	.	.
CCc1ccccc1NC(=O)c1cc2nc(-c3ccc(Br)cc3)cc(C(F)(F)F)n2n1	.	0%	.	.	.
CC1CCN(S(=O)(=O)N2CCC(C(=O)N3CCC(N(C)CC4CCCO4)CC3)CC2)CC1 (stereo unspecified)	1%	2%	2%	-18%	0%
SMILES	CRE Fsk mod	IkB sig inh	HEK293 cAMP ctrl	ERK AVP inh	TSHR agonist
COc1cccc(-c2nn(C)c3sc(C(=O)N4CCN(c5cccc(C(F)(F)F)c5)CC4)cc23)c1	.	-1%	.	.	.
O=C(Nc1c2c(nn1-c1ccc(Cl)cc1)CS(=O)(=O)C2)c1ccc(Br)cc1	.	5%	.	.	.
Cc1cc(C)cc(OCC(=O)Nc2cccc(-c3nnc(-c4ccco4)o3)c2)c1	-4%	0%	25µM*	?	?
O=C(OCC(=O)N1CCN(C(=O)c2ccco2)CC1)c1ccccc1OCc1ccc(Cl)cc1	16%	?	25µM*	?	?
CCCCOc1cccc(OCCCC)c1C(=O)Nc1cc(C)on1	?	2%	2µM*	20%	?
CCOC(=O)c1c(-c2ccccc2)csc1NC(=O)c1nn(CC)cc1Br	2.5µM*	?	4%	17%	-4%
COc1ccc(Cn2nnnc2CN(Cc2cc3cc(C)ccc3[nH]c2=O)C2CCCC2)cc1	3%	-1%	25µM*	-15%	?
CCn1c(SCc2ccc(C(=O)OC)o2)nc2sc3c(c2c1=O)CCCC3	?	2%	?	-14%	?
CN(CCC(=O)Nc1ccc2c(c1)OCO2)Cc1ccccc1	-10%	1%	5%	-4%	-7%[11.4 µM]
CCOc1ccccc1NC(=O)c1ccccc1-c1nc(-c2ccccc2)no1	?	1%	16µM*	21%	?
Cn1c(=O)[nH]c(=O)c2c1nc(N1CCCCC1)n2CCOc1ccccc1	?	-3%	?	?	?
COc1cccc(-n2c(SCc3c(C)noc3C)nnc2-c2cccc(S(=O)(=O)N(C)C)c2)c1	?	0%	4%	-7%	14%
COc1ncc2nc(-c3cc(F)cc(F)c3)c(=O)n(Cc3cccs3)c2n1	5µM*	4%[11.4 µM]	7%	-23%	0%
O=C(c1cccc(F)c1)N1CCC2(CC1)CCN(c1ccc(-c3ccccc3)cc1)CC2	-7%	1%[11.4 µM]	16µM*	-7%	?
C(=N/Nc1ccccn1)/c1cccnc1	1%[7.6 µM]	-1%[11.4 µM]	-4%[11.4 µM]	-13%[11.5 µM]	-2%[11.4 µM]
Cn1c(C(=O)Nc2ccc3c(c2)OCO3)cc2sccc21	?	3%	-14%	?	-14%
Nc1ccc(S(=O)(=O)Nc2ccccn2)cc1	-5%[17.1 µM]	1%[25.6 µM]	-2%[25.6 µM]	13%	-3%[25.6 µM]
O=C(NC1CCN(C(=O)Nc2ccccc2)CC1)C1CCCCC1	-21%	1%	-2%	-2%	9%
CC(C)OC(=O)CN1CCN(C2c3ccccc3-c3ccccc32)CC1	?	0%	19%	10%	25µM*
O=C(Oc1ccccc1)N1CCC2(CCCN(c3ccccn3)C2)CC1	?	1%[11.4 µM]	20µM*	4%	?
CCn1c(=O)c2[nH]c(-c3ccccc3)nc2n(CC)c1=O	?	5%	-59%	?	?
